Screening results from PubChem BioAssay.
Only some compounds are listed: those with a hit (about 6.2% of all), similar ones and a draw of the others.
KinaseGlo FLuc – blocks Kinase-Glo luciferase, a counter-screen artifact. Q27757. Kinase-Glo luciferase, ATP luminescence, 8 min. Potency, µM (titrated, usually from 38.3 µM), usual class: inhibitors. 0.28% of 200,000 active; note: nearly all actives have a fitted effect of over 60% in size
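Inhibition of Kinase-Glo luciferase light generation was assessed at 10 uM ATP in pH 7.2 imidazole buffer, with luminescence measured after eight minutes at ambient temperature.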
RORgamma inh – blocks mouse ROR gamma transcriptional activity; 5.4% of 310,000 active; Drosophila S2 Gal4-RORgamma UAS-luciferase reporter, 20 h; AID 2551; P51450; Potency, µM (top dose mostly 53.6 µM), usual class: inhibitors; note: nearly all actives have a fitted effect of over 60% in size
Target sequence (P51450 whole entry, looked up, the tested form may be a part): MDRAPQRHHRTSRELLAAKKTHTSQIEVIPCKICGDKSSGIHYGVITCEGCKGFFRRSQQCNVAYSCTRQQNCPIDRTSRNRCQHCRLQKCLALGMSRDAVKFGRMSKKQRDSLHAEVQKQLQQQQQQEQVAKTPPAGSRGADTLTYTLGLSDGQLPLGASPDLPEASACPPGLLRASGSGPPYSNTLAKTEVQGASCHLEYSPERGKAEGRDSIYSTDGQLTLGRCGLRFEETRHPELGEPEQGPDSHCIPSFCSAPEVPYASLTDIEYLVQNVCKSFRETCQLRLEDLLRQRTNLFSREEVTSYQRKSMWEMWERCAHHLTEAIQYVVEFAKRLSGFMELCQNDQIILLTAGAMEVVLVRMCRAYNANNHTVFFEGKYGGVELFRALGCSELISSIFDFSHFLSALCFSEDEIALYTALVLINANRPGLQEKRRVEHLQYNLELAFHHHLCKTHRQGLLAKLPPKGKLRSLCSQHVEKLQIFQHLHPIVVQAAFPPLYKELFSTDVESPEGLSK
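Drosophila Schneider cells stably carrying a metallothionein-driven Gal4 DBD–ROR gamma fusion and a UAS-Photinus luciferase reporter were exposed to compound for 1 hr, then induced with copper sulfate (700 uM final) for 20 hr at ambient temperature before luminescence reading.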
VP16 counter – inhibits Gal4-VP16 luciferase reporter, ROR gamma counter-screen; Drosophila S2 Gal4-VP16 UAS-luciferase, luminescence, 20 h; Potency, µM (titrated, usually from 53.6 µM), usual class: inhibitors; 3.5% of 310,000 active; AID 2546;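 note: Gal4-VP16 expression switched on by copper sulfate through the metallothionein promoter; nearly all actives have a fitted effect of over 50% in size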
Each line names hits and unclear results; the compound was inactive in the other large screens. Calls come from the whole dose curve; as a rule, active = well fitted curve in the direction sought with a large enough effect; inconclusive = small, poorly fitted or top-dose-only effect, or another doubt; inactive = no such curve, though single readings can be large; an effect the other way counts as inactive or inconclusive.

Cc1ccc(-c2nnn(CC(=O)N(Cc3cccs3)C(C(=O)NCC3CCCO3)c3ccco3)n2)o1 (stereo not given)	none
Cc1cccc(C)c1Nc1nnc(SC/C(O)=C(\C#N)c2nc3ccccc3[nH]2)s1	RORgamma inh inconclusive
O=C(NCCc1nc2ccc(Cl)cc2[nH]1)C1CCC(=O)N(Cc2cccc(F)c2)C1 (stereo not given)	none (no result: KinaseGlo FLuc)
COc1ccc(N2CCN(C(=O)[C@@H](NC(=O)c3ccccc3Cl)C(C)C)CC2)cc1	none (no result: KinaseGlo FLuc)
COC(=O)C1=C(C)Nc2c(c(=O)n(C)c(=O)n2C)C1c1ccncc1 (stereo not given)	none
O=S(=O)(c1ccccc1)N1CCC2(CCN(c3ncccn3)CC2)CC1	none
Oc1ccc(N=C/C=C/c2cccc(Br)c2)cc1-c1nc2ccccc2s1	RORgamma inh inconclusive, VP16 counter 7.9µM
C/C(=N/NC(=O)CN1CCN(S(=O)(=O)c2ccc(Br)cc2)CC1)c1cccnc1	none
CCOC(=O)c1c(NC(=S)NCC2CCCO2)sc(C)c1C (stereo not given)	RORgamma inh 1.6µM, VP16 counter 4.5µM
S=c1[nH]nc(COc2ccc(Cl)cc2)n1Cc1ccccc1	RORgamma inh 2.51µM, VP16 counter inconclusive
CC(=O)N[C@@H](CC(C)C)C(=O)N[C@@H](CCCNC(=N)N)C(=O)N[C@@H](Cc1cnc[nH]1)C(=O)N[C@@H](Cc1ccc(O)cc1)C(=O)N[C@@H](CC(C)C)C(=O)N[C@@H](CC(N)=O)C(=O)N[C@@H](CC(C)C)C(=O)N[C@@H](CC(C)C)C(=O)N[C@H](C(=O)N[C@@H](CCCNC(=N)N)C(=O)N[C@@H](CCC(N)=O)C(=O)N[C@@H](CCCNC(=N)N)C(=O)N[C@@H](Cc1ccc(O)cc1)C(N)=O)[C@@H](C)O	none (no result: KinaseGlo FLuc)
C[C@@H](C(=O)Nc1nc(-c2ccccn2)cs1)N1C(=O)C2CCCCC2C1=O (stereo not given in full)	RORgamma inh 13µM, VP16 counter inconclusive
CC(=O)Nc1cccc(NC(=O)Nc2cccc3ccccc23)c1	none (no result: KinaseGlo FLuc)
NC(=S)N/N=C/c1ccccc1O	RORgamma inh 3.5µM, VP16 counter 6.3µM (no result: KinaseGlo FLuc)
COc1ccc(-n2ncc3c(NC(C)C)ncnc32)cc1	RORgamma inh 11µM, VP16 counter inconclusive
CC(C)C[C@@H](CC(=O)N[C@@H](CCC(=O)O)CC(=O)O)NC(=O)[C@@H]1CCCC[C@H]1NC(=O)C[C@H](CCCN)NC(=O)C[C@H](Cc1ccccc1)NC(=O)[C@@H]1CCCC[C@H]1N	none
COCCCNC(=S)N/N=C/c1ccc(O)cc1O	none (no result: KinaseGlo FLuc)
Cc1cc(S(=O)(=O)n2[nH]c(=O)c(CCO)c2C)c(Cl)cc1Cl	none (no result: KinaseGlo FLuc)
Oc1ccc(CCc2n[nH]c(=S)n2-c2ccc(F)cc2)cc1	none (no result: KinaseGlo FLuc)
CCC1(c2ccc(F)cc2)NC(=O)N(CC(=O)Nc2ccc(-c3nc4ccc(C)cc4s3)cc2)C1=O (stereo not given)	RORgamma inh 0.447µM
CCCCCC(=O)N/N=C(\C)c1ccccn1	RORgamma inh 0.355µM, VP16 counter 0.562µM
Cc1ccc(Sc2c(O)c3ccccc3n(C)c2=O)cc1	none
O=C(N/N=C/c1cccc([N+](=O)[O-])c1)c1cccs1	VP16 counter inconclusive
CCCCc1nc2c(c3c1CC(C)OC3)CN(CCOc1ccccc1)CC2 (stereo not given)	none (no result: KinaseGlo FLuc)
Cc1cc(NCc2ccccn2)n2ncc(-c3ccccc3)c2n1	RORgamma inh 0.089µM, VP16 counter 0.32µM (no result: KinaseGlo FLuc)
COc1ccc(NC(=O)c2ccccc2NS(=O)(=O)c2ccc(CNC(C)=O)cc2)c(OC)c1	none (no result: KinaseGlo FLuc)
C/C(=N/Nc1ccc(F)cc1)c1ccc(Cl)s1	none
Cc1ccc(-c2cn3nc(-c4ccccc4)c(-c4ccccc4)nc3n2)cc1	none (no result: KinaseGlo FLuc)
C[C@H]1Cc2c(COc3ccccc3)nc3c(c2CO1)CN(S(=O)(=O)c1ccc2c(c1)OCCN2C)CC3	none (no result: RORgamma inh, VP16 counter)
O/N=C/c1cn(-c2ccccc2)nc1-c1ccc2c(c1)OCCO2	none
C/C(=N\NC(=S)NCc1ccccc1)c1cccc(Br)c1	RORgamma inh inconclusive
CCC/C=C(\CCC)C(NS(=O)(=O)c1ccc(C(F)(F)F)cc1)c1ccc(-c2ccccc2)cc1 (stereo not given)	none
CCCC1=C(C(=O)OCC)C(/C=C/c2ccccc2)n2ncnc2N1 (stereo not given)	RORgamma inh 20µM
O=C(N/N=C\c1c(O)ccc2ccccc12)c1ccc(O)cc1	RORgamma inh 5µM, VP16 counter 5.6µM (no result: KinaseGlo FLuc)
O=C(CCl)Nc1ccc(-c2ccccc2)cc1	RORgamma inh 25µM, VP16 counter inconclusive
COCCNC(=O)CN1C(=O)NC2(CCCCCC2)C1=O	none
Cc1c(Cl)cccc1NC(=S)NCCc1ccc(C(F)(F)F)cc1	RORgamma inh 2.51µM, VP16 counter inconclusive
COc1cc(OC)c(C(=O)O/N=C(\N)c2ccccc2)cc1OC	none (no result: KinaseGlo FLuc)
Nc1ncnc2c1ncn2C1OC(COP(=O)(O)O)C(O)C1O (stereo not given)	KinaseGlo FLuc 2µM
O=C(Cc1ccccc1)Nc1ccc(NC(=S)NC(=O)c2ccccc2)cc1	none (no result: KinaseGlo FLuc)
O=C(N/N=C\c1cccnc1)c1ccc(Br)s1	none (no result: KinaseGlo FLuc)
